PubChem BioAssay AID540364 (The Scripps Research Institute Molecular Screening Center, 2011)
In all, about 360,000 compounds went through this assay and about 2,000 (0.56%) were called active. The sample as a whole holds a higher share of actives than the screen did. Unmarked numbers belong to inactive results.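 The calls were made as follows: active = activation above the average of all compounds screened plus 3 SD, cutoff fixed separately per campaign (cut at about 7.5% in these data); inactive = the rest.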

Assay: FXN promoter activators, primary screen, cell-based, luciferase luminescence, HEK293 lucGAA850 (AID 540364);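 also: 0% = DMSO wells and 100% = 10 µM SAHA wells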
Settings: HEK293 lucGAA850 FXN promoter luciferase reporter, 24 h; at 6 µM; active compounds read high; percent of 10 µM SAHA response

In order of rising activation:
1. O=C(NCCN1CCOCC1)c1ccccc1N1C(=O)[C@@H]2Cc3c([nH]c4ccccc34)C(c3cccc(Cl)c3)N2C1=O (some centres undefined)  -10.6%
2. CCC1(CC)C(=O)C2=C3C1[C@H](C(=O)OC)C=C(C(=O)OC)C[C@H]3[C@H]1C(=O)N(Cc3ccccc3)C(=O)[C@H]1[C@H]2C (some centres undefined)  -4.42%
3. COC(=O)[C@]1(Cc2ccccc2)N[C@H](CN(C)S(=O)(=O)c2ccc(F)cc2)[C@@H]2C(=O)N(Cc3ccccc3)C(=O)[C@@H]21  -3.95%
4. Cn1c(=O)cc(OCCCC(=O)N2CCN(c3ccccn3)CC2)c2ccccc21  -3.01%
5. CN(C(=O)CN1CCN(c2cc(-c3ccc(OCc4ccccc4)cc3)ncn2)CC1)c1ccccc1  -2.58%
6. O=C(COc1ccc(Cl)cc1)NCCS(=O)(=O)N1CCN(c2ccc(F)cc2)CC1  -2.02%
7. O=C1CC(c2c(F)cccc2Cl)C(n2cncn2)C(O)=C1C1NCCc2ccccc21 (centres undefined)  -1.97%
8. CC(=O)N1CCN(c2ccc(NCc3ccc(C(C)C)cc3)cc2)CC1  -1.92%
9. CCN(C[C@H]1N[C@@](Cc2ccccc2)(C(=O)OC)[C@H]2C(=O)N(Cc3ccccc3)C(=O)[C@@H]12)C(=O)c1ccc(C)cc1  -1.78%
10. COc1ccc(NS(=O)(=O)c2ccc3oc(SCC(N)=O)nc3c2)cc1  -1.75%
11. Cc1ccc(C(=O)N2CCC(n3nccc3NC(=O)Nc3cccc(F)c3)CC2)cn1  -1.64%
12. CC[C@]12c3[nH]c4ccc(Cl)cc4c3CCN1C(=O)[C@@H](CC(=O)NCCCOC)C[C@@H]2C(=O)N1CCN(C(=O)C2CC2)CC1  -1.48%
13. Cn1cc(S(=O)(=O)NC(c2ccccc2)c2ccccc2)c(=O)n(C)c1=O  -1.45%
14. CCSC1(SCC)N=C(N)C2(C#N)C(c3ccccc3)NC(C)=CC12C#N (centres undefined)  -1.4%
15. CC(C)c1cc(C(=O)O)n[nH]1  -1.31%
16. CCOc1cc(CNCc2ccccn2)ccc1OCC(=O)NC(C)(C)C  -1.18%
17. O=C(CCN1C(=O)c2ccncc2C1=O)Nc1ccc2c(c1)OCCO2  -1.17%
18. O=C1C=C(c2ccnc3cc(Cl)ccc23)C[C@@H](c2ccc3c(c2)OCO3)C1  -1.07%
19. Cc1ccc(N2C(=O)N3[C@@H]4c5ccccc5OC[C@@H]4[C@@H](c4ccccc4)[C@@]3(C)C2=O)cc1  -0.85%
20. CCn1c(NCCc2ccc(OC)c(OC)c2)nc2c1c(=O)n(C)c(=O)n2C  -0.8%
21. COc1cccc(-n2c(SCC(=O)NC3CCS(=O)(=O)C3)nc3ccccc3c2=O)c1 (centres undefined)  -0.8%
22. COc1cccc(CNS(=O)(=O)c2cc3c(cc2C)n(C)c(=O)c(=O)n3C)c1  -0.74%
23. CCCN=C1N(C)C[C@@H]2[C@@H]3C(=O)N(Cc4ccccc4)C(=O)[C@@H]3[C@](C)(C(=O)OC)N12  -0.73%
24. COc1ccc(C(C#N)Nc2ccc(C)cc2)cc1 (centres undefined)  -0.7%
25. Cc1ccc(O/C=C2\OC(=O)c3ccccc32)cc1  -0.57%
26. Cc1ccc(C2CC(c3cccc(C)c3)n3nc(N)nc3N2)cc1 (centres undefined)  -0.54%
27. CC[C@]1(C(=O)OC)[C@H]2C(=O)N(C)C(=O)[C@H]2[C@H]2CN(C)C(=NCc3ccccc3)N21  -0.41%
28. COc1ccc(CCNS(=O)(=O)c2cc3c(cc2C)NC(=O)CO3)cc1OC  -0.37%
29. O=C(NCc1ccccc1)C(c1cccnc1)N(C(=O)c1csnn1)c1ccc(F)cc1 (centres undefined)  -0.33%
30. S=C(NCCCc1cnc[nH]1)NCCCN(Cc1ccc(Cl)c(Cl)c1)c1ccc(Br)cn1  -0.12%
31. Cc1cc(-c2n[nH]c(=S)n2/N=C/C(Br)=C/c2ccccc2)n[nH]1  -0.09%
32. CSCCC(NC(=O)COc1ccccc1)C(=O)OCC(=O)c1cc2ccccc2o1 (centres undefined)  -0.05%
33. CCN(C(=O)COC(=O)C1CCN(S(=O)(=O)c2ccc(C)c(C)c2)CC1)C1CCS(=O)(=O)C1 (centres undefined)  0.06%
34. Cc1cccc(C(=O)Nc2ccccc2C(=O)NCc2cccnc2)c1  0.13%
35. O=C(Nc1ccc2c(c1)OCCO2)c1ccoc1  0.23%
36. CCc1nnc(NC(=O)CSc2nnnn2-c2cccc(C(C)=O)c2)s1  0.27%
37. O=C(O)CCCCCCCCCC[n+]1ccccc1  0.28%
38. COc1ccc(CCNCC(O)Cn2ccc3ccccc32)cc1OC (centres undefined)  0.29%
39. CCCC1NC(=O)NC(C)=C1C(=O)OCC (centres undefined)  0.3%
40. COc1ccc([C@@H]2[C@@H]3C(=O)N(C(C)(C)C)C(=O)[C@@H]3[C@]3(Cc4ccccc4)C(=O)N(c4cccc(Br)c4)C(=O)N23)cc1  0.35%
41. CCCCN(CC(=O)NC(C)(C)C)C(=O)C(=O)Nc1ccc2c(c1)OCCO2  0.41%
42. CC(=O)Oc1ccc(OC(C)=O)c2c1C1C=CC2CC1  0.61%
43. CN(CCc1ccccn1)C(=O)CCC1CCCN(Cc2ccccc2OC(F)F)C1 (centres undefined)  0.65%
44. COCc1cc(=O)oc2cc(NS(=O)(=O)c3ccc(C)cc3)ccc12  0.66%
45. CSc1ccc(-c2c(C#N)c(N)nc3c2c(C)nn3-c2ccccc2)cc1  0.67%
46. CCN(CCN(C)C)C(=O)c1ccc2nc(C)c(N(C)C(=O)CCc3ccccc3)n2c1  0.72%
47. CC(=O)c1ccc(OC(=O)N2CCOCC2)cc1  0.72%
48. O=C(NCc1cccnc1)Nc1cccc(NC(=O)NCc2cccnc2)c1F  0.81%
49. CCN1C[C@@H]2[C@@H]3C(=O)N(Cc4ccccc4)C(=O)[C@@H]3[C@](Cc3ccccc3)(C(=O)OC)N2C1=NC1CCCCC1  0.85%
50. C#CC(C)(C)NC(=O)CSc1nc2c(c(=O)n(C)c(=O)n2C)n1CCCC  0.86%
51. CCNC(=O)N(CC)C[C@H]1N[C@@](CC)(C(=O)OC)[C@H]2C(=O)N(Cc3ccccc3)C(=O)[C@@H]12  0.95%
52. CC(C)NC(=O)C1(C)CCCCN1Cc1cccc(C(F)(F)F)c1 (centres undefined)  0.98%
53. CN1CCc2nc(SC(C(=O)O)c3ccccc3)c(C#N)c(-c3cccs3)c2C1 (centres undefined)  1.01%
54. NC(=O)NCCCC(=O)O  1.1%
55. Cc1ccc(-c2cc(C(=O)N/N=C/C=C/c3ccccc3)n[nH]2)o1  1.11%
56. CN(N)c1nc(N2CCCC2)nc(N2CCCC2)n1  1.2%
57. CC(=O)N1c2ccc(S(=O)(=O)N3CCCC(C(=O)Nc4cccc(F)c4)C3)cc2CC1C (centres undefined)  1.26%
58. CCN1C[C@@H]2[C@@H]3C(=O)N(Cc4ccccc4)C(=O)[C@@H]3[C@](C)(C1=O)N2C(=O)c1ccc(C(C)(C)C)cc1  1.3%
59. CC1(Oc2ccccc2-c2ccno2)CCN(Cc2ccc(-c3ccccc3)o2)C1 (centres undefined)  1.3%
60. Cc1ccc(C)c(OCCC(=O)OCC(=O)NC(=O)NCc2ccccc2)c1  1.32%
61. COc1ccc(CNC(=O)c2ccc(-c3cccnc3)c3ccoc23)cc1OC  1.42%
62. Cn1cc(S(=O)(=O)Nc2ccc(Cl)cc2Cl)c(=O)n(C)c1=O  1.45%
63. O=C1CSC2=NCN(c3ccccc3)CN12  1.46%
64. COc1ccccc1-c1c(C#N)c(N)nc2c1CCC2  1.52%
65. CN(Cc1ccccc1)C(=O)C1CCCN(c2ncnc3c2nc2n3CCCCC2)C1 (centres undefined)  1.56%
66. CCOc1ccc(S(=O)(=O)N2CCN(C(=O)c3oc4ccccc4c3C)CC2)cc1  1.62%
67. O=C1COc2c1ccc(O)c2O  1.71%
68. CC(=O)N1CC2(C)CN(C(C)=O)CC(C)(C1)C2=O  1.87%
69. CN(C(=O)c1ccccc1)c1nccnc1C#N  1.95%
70. Oc1ccc(C2Nc3cccc4cccc(c34)N2)cc1  1.97%
71. CCOC(=O)N1CCC(c2cc(=O)n(-c3ccccc3)[nH]2)CC1  1.97%
72. COc1ccc(S(=O)(=O)N(C)C)cc1NC(=O)CSc1ncccn1  2.15%
73. COCC(C)n1c(SCc2ccc(C(=O)OC)o2)nc2ccccc2c1=O (centres undefined)  2.64%
74. O=C(Nc1ccc(F)cc1)c1cc2c(s1)CCCC2  2.99%
75. COc1cccc(OC)c1C(=O)Nc1ccc(Cc2ccncc2)cc1  3.03%
76. Cc1cccnc1CC(C)NC(=O)c1cc(COc2cncc(Cl)c2)on1 (centres undefined)  3.48%
77. Cc1cc(C(=O)NCCc2ccc(Cl)cc2)c(C)o1  3.56%
78. CC(C)c1ccc(NC2CCCN(C(=O)c3ccncc3)C2)cc1 (centres undefined)  3.59%
79. Cc1noc(C)c1-c1ccc(C(=O)NCc2ccncc2)c2occc12  3.59%
80. CC(=O)c1ccc(NC(=O)CCc2nnc3ccc(NCc4ccco4)nn23)cc1  3.69%
81. CCc1c(-c2ccccc2)nc(N)c(C#N)c1-c1cccs1  3.81%
82. COc1ccc(OCc2cc(C(=O)NCC3(C)COC3)no2)c(Cl)c1  4.24%
83. Cc1cccc([C@@H]2[C@@H]3C(=O)N(Cc4ccccc4)C(=O)[C@@H]3[C@]3(C)C(=O)N(c4ccc(Br)cc4)C(=O)N23)c1  4.94%
84. CCN1C(=O)[C@H]2[C@@H](c3ccc(C)cc3)N3C(=O)N(c4cccc(Br)c4)C(=O)[C@@]3(CC)[C@H]2C1=O  5.85%

For Cc1ccc(C2Nc3cccc4cccc(c34)N2)cc1, the activation was 14.9% (active).
In the case of CCCCCCCCCCCC(=O)O, the activation is reported as 9.07% (active).
With CC(C)c1ccc(NS(=O)(=O)c2cn(C)c(=O)n(C)c2=O)cc1 the activation was 14.8% (active).
In the case of Cc1cc(C(=O)N/N=C\C(Br)=C\c2ccccc2)c(C)o1, the activation is reported as 11.4% (active).
With CC(C)c1cc(C(=O)N/N=C/C(Br)=C/c2ccccc2)n[nH]1 the activation was 9.41% (active).
In the case of O=C(Nc1ccc2c(c1)OCCO2)c1cnccn1, the activation is reported as 7.89% (active).
With CC[C@]1(C(=O)OC)[C@H]2C(=O)N(Cc3ccccc3)C(=O)[C@H]2[C@H]2CN=C(SCc3ccc(C#N)cc3)N21 the activation was 13.3% (active).
With CC[C@]1(C(=O)OC)[C@H]2C(=O)N(Cc3ccccc3)C(=O)[C@H]2[C@H]2CN=C(SCc3ccccc3)N21 the activation was 15.5% (active).
For COC(=O)[C@@]1(C)[C@H]2C(=O)N(Cc3ccccc3)C(=O)[C@H]2[C@H]2CN=C(SCC3CC3)N21, the activation was 15.7% (active).
For CC[C@]1(C(=O)OC)[C@H]2C(=O)N(Cc3ccccc3)C(=O)[C@H]2[C@H]2CN=C(SCc3ccc(Cl)cc3)N21, the activation was 17.8% (active).
With Cc1cc(OCc2cc(C(=O)NCc3cc(C(C)C)no3)no2)cc(C)c1Cl the activation was 8.34% (active).
With CCCCn1c(SCC(=O)NCCc2ccc(OC)c(OC)c2)nc2c1c(=O)n(C)c(=O)n2C the activation was 7.97% (active).
In the case of CC[C@@]12C(=O)N(c3ccccc3)C(=O)N1[C@H](c1ccc(Br)cc1)[C@@H]1C(=O)N(C(C)(C)C)C(=O)[C@@H]12, the activation is reported as 15% (active).
For CC(C)(C)N1C(=O)[C@H]2[C@@H](c3ccc(Br)cc3)N3C(=O)N(c4cccc(Cl)c4)C(=O)[C@@]3(C)[C@H]2C1=O, the activation was 14.1% (active).
With CSc1nc(N)c(C#N)c(-c2ccccc2Cl)c1C#N the activation was 16.1% (active).
For Cc1c(-c2ccccc2)nc(N)c(C#N)c1-c1cccs1, the activation was 8.43% (active).
In the case of CN(C)S(=O)(=O)c1ccc2oc(SCC(=O)Nc3ccccc3F)nc2c1, the activation is reported as 7.74% (active).
For C=C1c2c(Cl)ccc(O)c2C(O)=C2C(=O)[C@]3(O)C(O)=C(C(N)=O)C(=O)[C@@H](N(C)C)[C@@H]3[C@@H](O)C12 (some centres undefined), the activation was 13.5% (active).
For CN(C)[C@@H]1C(=O)C(C(N)=O)=C(O)[C@@]2(O)C(=O)C3=C(O)c4c(O)ccc(Cl)c4[C@@H](O)[C@H]3C[C@@H]12, the activation was 13.6% (active).
For COC(=O)c1ccc(CSc2nc3ccccc3c(=O)n2-c2cccc(OC)c2)o1, the activation was 10.1% (active).
